Measured values from the supplement of paper PMC10849652.
About 8,800 targets were measured; listed, in parts, are those with a hit and a random draw of the rest. About 0.5% of all pairs of compound and target were hits. Values without a mark were called inactive.

Compound: CC1=C2C(=CC=C1)N=C(N(C2=O)C3=CC=CC=C3C)CN4C=NC5=C(N=CN=C54)N
Experiment: log2 fold change, soluble protein after heating vs DMSO (PISA); higher = thermal stabilisation; K562 lysate, 10 uM; active = over 0.2 and 3.5 SD of the protein, either way, in both replicates (recomputed)
Summary of the method: (§1)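 Soluble protein was defined as the supernatant remaining after 21,000xg for 90 min, following pooling of heated aliquots and adjustment to 0.5% NP-40 at 4°C. Before that, crude K562 extract at 1 mg/mL protein in PBS pH 7.4 with 1 mM MgCl2 was treated with 10 μM compound for 30 min and heated for 3 min across 48°C-58°C. Quantification used TMTpro 16plex LC-MS/MS with channel sums equalised, and values are log-two fold changes in thermal stability relative to solvent controls from duplicates.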

Chain of UniProt P06753 (P06753 whole entry, looked up): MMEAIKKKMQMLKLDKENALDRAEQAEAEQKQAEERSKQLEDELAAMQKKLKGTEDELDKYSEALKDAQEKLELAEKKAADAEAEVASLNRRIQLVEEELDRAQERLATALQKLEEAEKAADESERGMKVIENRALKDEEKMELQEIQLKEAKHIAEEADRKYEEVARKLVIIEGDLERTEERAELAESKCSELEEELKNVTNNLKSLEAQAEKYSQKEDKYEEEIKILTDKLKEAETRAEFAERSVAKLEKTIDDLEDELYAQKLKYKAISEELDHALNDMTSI
Chain of UniProt O60637 (O60637 whole entry, looked up): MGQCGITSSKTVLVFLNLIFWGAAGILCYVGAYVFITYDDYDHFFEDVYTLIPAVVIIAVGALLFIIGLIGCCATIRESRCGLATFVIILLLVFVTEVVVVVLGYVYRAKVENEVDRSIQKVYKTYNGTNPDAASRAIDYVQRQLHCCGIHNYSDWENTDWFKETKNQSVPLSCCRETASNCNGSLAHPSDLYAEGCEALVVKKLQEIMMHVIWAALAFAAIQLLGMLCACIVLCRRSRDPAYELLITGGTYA
Chain of UniProt Q6Q0C0 (Q6Q0C0 whole entry, looked up): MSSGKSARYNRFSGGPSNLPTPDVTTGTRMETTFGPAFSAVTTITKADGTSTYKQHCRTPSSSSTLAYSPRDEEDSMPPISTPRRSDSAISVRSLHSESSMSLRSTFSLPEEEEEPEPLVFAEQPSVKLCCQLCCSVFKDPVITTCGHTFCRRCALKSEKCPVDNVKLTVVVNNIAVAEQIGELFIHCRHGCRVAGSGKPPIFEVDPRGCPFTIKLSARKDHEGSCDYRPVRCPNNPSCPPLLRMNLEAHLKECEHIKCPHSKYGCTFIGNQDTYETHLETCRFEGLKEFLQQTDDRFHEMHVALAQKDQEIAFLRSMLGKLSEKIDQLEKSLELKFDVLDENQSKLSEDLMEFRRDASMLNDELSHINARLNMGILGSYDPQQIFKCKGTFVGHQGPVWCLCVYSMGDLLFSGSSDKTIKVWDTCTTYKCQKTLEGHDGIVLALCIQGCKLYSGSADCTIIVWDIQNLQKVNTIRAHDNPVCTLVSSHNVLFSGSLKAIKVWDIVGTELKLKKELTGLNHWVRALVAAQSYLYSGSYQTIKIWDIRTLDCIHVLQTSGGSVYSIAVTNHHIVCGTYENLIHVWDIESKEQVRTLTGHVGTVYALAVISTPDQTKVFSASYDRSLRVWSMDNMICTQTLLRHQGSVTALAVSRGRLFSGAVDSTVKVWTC
Chain of UniProt Q9NPG3 (Q9NPG3 whole entry, looked up): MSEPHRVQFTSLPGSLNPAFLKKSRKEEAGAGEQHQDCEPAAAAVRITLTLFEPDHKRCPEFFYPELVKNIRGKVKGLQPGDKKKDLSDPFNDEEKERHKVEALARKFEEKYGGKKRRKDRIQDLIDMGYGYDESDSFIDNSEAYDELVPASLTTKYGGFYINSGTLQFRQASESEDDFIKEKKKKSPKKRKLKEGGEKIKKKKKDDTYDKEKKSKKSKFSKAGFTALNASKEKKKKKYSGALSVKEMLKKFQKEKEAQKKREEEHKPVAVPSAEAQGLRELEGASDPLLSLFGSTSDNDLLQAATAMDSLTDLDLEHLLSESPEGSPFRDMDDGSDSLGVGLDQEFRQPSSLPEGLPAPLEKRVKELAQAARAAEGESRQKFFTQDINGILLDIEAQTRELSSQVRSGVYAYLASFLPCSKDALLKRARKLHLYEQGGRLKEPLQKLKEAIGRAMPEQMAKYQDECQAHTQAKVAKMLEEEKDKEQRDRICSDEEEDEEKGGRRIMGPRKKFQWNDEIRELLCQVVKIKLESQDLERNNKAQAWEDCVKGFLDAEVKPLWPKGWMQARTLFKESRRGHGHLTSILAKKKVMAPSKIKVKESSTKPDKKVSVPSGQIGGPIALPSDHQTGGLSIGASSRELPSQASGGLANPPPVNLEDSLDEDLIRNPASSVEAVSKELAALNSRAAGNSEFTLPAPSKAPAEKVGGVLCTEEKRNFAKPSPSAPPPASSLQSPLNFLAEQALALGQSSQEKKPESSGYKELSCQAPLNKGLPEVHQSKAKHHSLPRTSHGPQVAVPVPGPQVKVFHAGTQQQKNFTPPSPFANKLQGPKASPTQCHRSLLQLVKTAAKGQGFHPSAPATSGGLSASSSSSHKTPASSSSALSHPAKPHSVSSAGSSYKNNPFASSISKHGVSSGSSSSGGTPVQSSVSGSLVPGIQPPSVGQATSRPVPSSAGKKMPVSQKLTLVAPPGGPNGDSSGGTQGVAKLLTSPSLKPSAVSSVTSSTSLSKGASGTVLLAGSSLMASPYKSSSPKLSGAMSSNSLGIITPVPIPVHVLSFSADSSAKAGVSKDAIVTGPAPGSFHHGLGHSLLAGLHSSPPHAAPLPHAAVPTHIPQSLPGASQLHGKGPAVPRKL
Chain of UniProt Q9Y5Z9 (Q9Y5Z9 whole entry, looked up): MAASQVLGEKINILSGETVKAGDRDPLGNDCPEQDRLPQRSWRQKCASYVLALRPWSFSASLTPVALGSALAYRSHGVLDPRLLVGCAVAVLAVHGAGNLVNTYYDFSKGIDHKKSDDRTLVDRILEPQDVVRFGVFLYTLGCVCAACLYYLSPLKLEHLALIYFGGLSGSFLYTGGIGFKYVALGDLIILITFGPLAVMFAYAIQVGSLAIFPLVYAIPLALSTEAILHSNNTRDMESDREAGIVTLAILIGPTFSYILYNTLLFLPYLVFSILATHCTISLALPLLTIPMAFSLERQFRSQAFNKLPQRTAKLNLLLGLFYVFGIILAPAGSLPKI
Chain of UniProt O95271 (O95271 whole entry, looked up): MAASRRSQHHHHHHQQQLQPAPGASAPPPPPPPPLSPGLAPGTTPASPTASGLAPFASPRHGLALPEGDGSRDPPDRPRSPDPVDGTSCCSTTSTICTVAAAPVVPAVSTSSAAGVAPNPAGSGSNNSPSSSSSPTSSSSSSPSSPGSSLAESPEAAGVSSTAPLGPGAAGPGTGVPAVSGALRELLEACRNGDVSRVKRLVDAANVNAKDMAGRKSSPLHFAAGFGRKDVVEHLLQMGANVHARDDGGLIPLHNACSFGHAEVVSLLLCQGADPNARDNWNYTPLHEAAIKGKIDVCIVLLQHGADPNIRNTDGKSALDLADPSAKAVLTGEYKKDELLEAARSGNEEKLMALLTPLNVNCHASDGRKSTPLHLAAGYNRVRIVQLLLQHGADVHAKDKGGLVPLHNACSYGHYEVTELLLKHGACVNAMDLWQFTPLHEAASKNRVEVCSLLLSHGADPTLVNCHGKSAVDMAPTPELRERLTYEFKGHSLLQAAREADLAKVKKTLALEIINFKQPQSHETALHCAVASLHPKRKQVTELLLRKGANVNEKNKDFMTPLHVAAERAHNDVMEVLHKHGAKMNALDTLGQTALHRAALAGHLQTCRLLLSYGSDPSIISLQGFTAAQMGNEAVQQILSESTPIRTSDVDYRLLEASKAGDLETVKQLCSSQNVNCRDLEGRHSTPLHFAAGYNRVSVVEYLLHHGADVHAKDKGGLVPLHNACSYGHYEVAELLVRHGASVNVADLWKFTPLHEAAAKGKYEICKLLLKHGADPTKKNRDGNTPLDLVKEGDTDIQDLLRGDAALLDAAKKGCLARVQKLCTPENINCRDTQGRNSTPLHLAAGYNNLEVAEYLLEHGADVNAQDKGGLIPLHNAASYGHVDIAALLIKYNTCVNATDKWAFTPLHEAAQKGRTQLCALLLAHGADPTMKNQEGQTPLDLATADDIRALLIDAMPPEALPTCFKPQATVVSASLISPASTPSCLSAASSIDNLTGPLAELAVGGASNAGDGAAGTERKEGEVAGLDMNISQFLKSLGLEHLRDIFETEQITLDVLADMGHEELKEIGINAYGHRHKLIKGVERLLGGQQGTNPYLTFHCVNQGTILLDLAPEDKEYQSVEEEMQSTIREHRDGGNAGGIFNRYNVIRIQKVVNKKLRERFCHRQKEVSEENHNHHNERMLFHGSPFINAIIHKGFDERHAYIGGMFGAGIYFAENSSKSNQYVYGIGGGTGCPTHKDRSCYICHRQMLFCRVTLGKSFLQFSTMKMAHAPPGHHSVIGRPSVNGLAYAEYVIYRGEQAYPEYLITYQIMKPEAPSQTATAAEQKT
Chain of UniProt P15884 (P15884 whole entry, looked up): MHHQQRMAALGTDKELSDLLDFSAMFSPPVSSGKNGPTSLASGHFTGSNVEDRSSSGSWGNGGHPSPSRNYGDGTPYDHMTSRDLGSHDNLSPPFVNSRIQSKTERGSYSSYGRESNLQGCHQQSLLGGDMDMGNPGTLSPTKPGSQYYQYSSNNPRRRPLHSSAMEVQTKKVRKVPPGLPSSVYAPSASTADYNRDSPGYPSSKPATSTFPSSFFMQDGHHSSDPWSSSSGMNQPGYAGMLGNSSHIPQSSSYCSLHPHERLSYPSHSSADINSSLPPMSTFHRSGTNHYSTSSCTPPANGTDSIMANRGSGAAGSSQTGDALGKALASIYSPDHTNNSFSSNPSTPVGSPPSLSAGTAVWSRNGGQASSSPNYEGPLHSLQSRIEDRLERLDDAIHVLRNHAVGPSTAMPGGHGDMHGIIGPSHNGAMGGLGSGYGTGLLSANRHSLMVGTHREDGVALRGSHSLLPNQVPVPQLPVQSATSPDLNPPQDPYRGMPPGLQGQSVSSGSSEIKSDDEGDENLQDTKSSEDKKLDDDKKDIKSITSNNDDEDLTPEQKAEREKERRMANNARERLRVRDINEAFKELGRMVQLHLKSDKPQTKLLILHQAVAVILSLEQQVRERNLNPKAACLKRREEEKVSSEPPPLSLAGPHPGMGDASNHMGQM
Chain of UniProt Q9NRX6 (Q9NRX6 whole entry, looked up): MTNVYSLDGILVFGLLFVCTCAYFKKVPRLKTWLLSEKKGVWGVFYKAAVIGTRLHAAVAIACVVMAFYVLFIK
Chain of UniProt P62328 (P62328 whole entry, looked up): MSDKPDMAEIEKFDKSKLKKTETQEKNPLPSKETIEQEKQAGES
Chain of UniProt Q6P9G4 (Q6P9G4 whole entry, looked up): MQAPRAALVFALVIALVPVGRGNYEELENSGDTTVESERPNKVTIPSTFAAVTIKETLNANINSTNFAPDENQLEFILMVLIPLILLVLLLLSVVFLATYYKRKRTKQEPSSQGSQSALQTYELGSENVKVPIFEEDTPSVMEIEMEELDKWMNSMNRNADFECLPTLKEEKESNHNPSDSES

Target | log2 fold change
UBIAD1 (UniProt Q9Y5Z9) | -0.025
UBN1 (UniProt Q9NPG3) | 0.03
UCP2 (UniProt P55851) | -0.003
TCF3 (UniProt X6REB3) | -0.031
UBAP2L (UniProt F8W726) | -0.018
TMEM161B (UniProt Q8NDZ6) | -0.076
TMEM177 (UniProt Q53S58) | 0.015
TSPAN3 (UniProt O60637) | 0.174
TRIM3 (UniProt O75382) | 0.197
TMEM167B (UniProt Q9NRX6) | 0.036
UBR4 isoform 4 (UniProt Q5T4S7) | -0.023
TRAF7 (UniProt Q6Q0C0) | 0.007
TFPI isoform 2 (UniProt P10646) | 0.048
TPM3 isoform 3 (UniProt P06753) | -0.048
TEC (UniProt P42680) | 0.114
TMC1 (UniProt Q8TDI8) | 0.038
TUBB6 (UniProt K7ES63) | -0.028
TNKS (UniProt O95271) | 0.023

Compound: Cc1sc2c(c1C)C(c1ccc(Cl)cc1)=N[C@@H](CC(=O)OC(C)(C)C)c1nnc(C)n1-2
Experiment: as above
Summary of the method: as §1

Target | log2 fold change
UBIAD1 (UniProt Q9Y5Z9) | -0.048
UBN1 (UniProt Q9NPG3) | -0.164
U2AF1L5 (UniProt P0DN76) | 0.002
TGFBR1 isoform 2 (UniProt P36897) | -0.004
TEDC1 (UniProt Q86SX3) | 0.058
TCF4 (UniProt P15884) | 0.047
TLE3 (UniProt H0YL70) | -0.343
TSPAN3 (UniProt O60637) | 0.006
TASP1 (UniProt Q9H6P5) | 0.059
TLE3 isoform 5 (UniProt Q04726) | -0.069
TFPT (UniProt P0C1Z6) | -0.052
TUBB4A (UniProt P04350) | 0.044
TRPM4 (UniProt Q8TD43) | -0.042
TNFAIP3 (UniProt P21580) | 0.033
UBR4 isoform 4 (UniProt Q5T4S7) | -0.284
TNIK isoform 5 (UniProt Q9UKE5) | -0.089
TRAF7 (UniProt Q6Q0C0) | -0.005
TPM3 isoform 3 (UniProt P06753) | -0.041
TMEM154 (UniProt Q6P9G4) | -0.073
TCF20 (UniProt Q9UGU0) | -0.263
TNKS (UniProt O95271) | 0.039

Compound: c1ccc([C@@H]2C[C@H]2NC2CCNCC2)cc1
Experiment: as above
Summary of the method: as §1

Target | log2 fold change
UBIAD1 (UniProt Q9Y5Z9) | 0.025
TENM4 (UniProt Q6N022) | 0.137
UBN1 (UniProt Q9NPG3) | 0.085
U2AF1L5 (UniProt P0DN76) | -0.499
TMEM132A isoform 2 (UniProt Q24JP5) | -0.066
TCF3 (UniProt X6REB3) | -0.25
TLK2 isoform 3 (UniProt Q86UE8) | 0.097
TCF4 (UniProt P15884) | 0.091
TMEM161B (UniProt Q8NDZ6) | -0.025
TMEM177 (UniProt Q53S58) | 0.068
TSPAN3 (UniProt O60637) | 0.16
TLE3 isoform 5 (UniProt Q04726) | 0.199
TMEM167B (UniProt Q9NRX6) | -0.187
TPD52L2 isoform 3 (UniProt O43399) | 0.098
TUBB4A (UniProt P04350) | 0.044
TRPM4 (UniProt Q8TD43) | -0.354
TNFAIP3 (UniProt P21580) | 0.06
TUBA4A (UniProt C9JQ00) | 0.056
TNIK isoform 5 (UniProt Q9UKE5) | -0.041
TRAF7 (UniProt Q6Q0C0) | 0.238
TJP1 (UniProt H0Y3R8) | 0.031
TPM3 isoform 3 (UniProt P06753) | -0.266
TM2D3 (UniProt Q9BRN9) | -0.513
TMSB4X (UniProt P62328) | 0.176
TUBB6 (UniProt K7ES63) | -0.085
TCF20 (UniProt Q9UGU0) | -0.059
TNKS (UniProt O95271) | -0.035
